# Source: PubChem BioAssay (National Center for Advancing Translational Sciences (NCATS))
# WRN inhibitor: inhibitors of human WRN helicase; Potency, µM (top dose mostly 114 µM), for the others: at the top dose activity change, negative = inhibition, most hits filed as inhibitors; 360,000 compounds, 0.46% hits; WRN helicase unwinding, fluorescent forked duplex, kinetic; AID 651768; Q14191; also: % is scaled to controls: 0 for no effect and ±100 for the full control effect; nearly all actives have a fitted effect of over 55% in size
#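 Enzyme (20 nM final) and test compound sit together 15 min at room temperature before substrate addition. Substrate is a single-forked duplex oligonucleotide (100 nM) labelled with fluorophore and quencher, with 2 mM ATP; helicase unwinding raises red fluorescence, read kinetically.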
# APE1 inh-1: APE1 (human) endonuclease inhibition. P27695. recombinant APE1, TAMRA/BHQ-2 abasic DNA cleavage fluorescence. Potency, µM (highest dose often 65.8 µM), for inactives: top-dose activity change, negative = inhibition, hits mostly inhibitors. 350,000 compounds, 0.35% hits. AID 2517;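 also: plate controls were vehicle for no effect and reference inhibitor for full effect; nearly all actives have a fitted effect of over 55% in size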
#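 Activity was derived from the fluorescence gain between first and third kinetic reads (60 s intervals, ex 525/em 598 nm) after 50 nM THF-abasic TAMRA/BHQ-2 duplex was added to 0.75 nM APE1 preincubated 15 min with compound.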
# L3MBTL1 block: L3MBTL1 (human) inhibition; Q9Y468; AlphaScreen L3MBTL1–H3K9me1 peptide binding; Potency, µM (series often up to 57.1 µM), for inactives: at the highest dose activity, negative = inhibition, actives largely listed as inhibitors; 230,000 compounds, 0.66% hits; AID 485360; also: % is scaled to controls: 0 for no effect and ±100 for the full control effect; nearly all actives have a fitted effect of over 60% in size
# Target sequence (Q9Y468 whole entry, looked up): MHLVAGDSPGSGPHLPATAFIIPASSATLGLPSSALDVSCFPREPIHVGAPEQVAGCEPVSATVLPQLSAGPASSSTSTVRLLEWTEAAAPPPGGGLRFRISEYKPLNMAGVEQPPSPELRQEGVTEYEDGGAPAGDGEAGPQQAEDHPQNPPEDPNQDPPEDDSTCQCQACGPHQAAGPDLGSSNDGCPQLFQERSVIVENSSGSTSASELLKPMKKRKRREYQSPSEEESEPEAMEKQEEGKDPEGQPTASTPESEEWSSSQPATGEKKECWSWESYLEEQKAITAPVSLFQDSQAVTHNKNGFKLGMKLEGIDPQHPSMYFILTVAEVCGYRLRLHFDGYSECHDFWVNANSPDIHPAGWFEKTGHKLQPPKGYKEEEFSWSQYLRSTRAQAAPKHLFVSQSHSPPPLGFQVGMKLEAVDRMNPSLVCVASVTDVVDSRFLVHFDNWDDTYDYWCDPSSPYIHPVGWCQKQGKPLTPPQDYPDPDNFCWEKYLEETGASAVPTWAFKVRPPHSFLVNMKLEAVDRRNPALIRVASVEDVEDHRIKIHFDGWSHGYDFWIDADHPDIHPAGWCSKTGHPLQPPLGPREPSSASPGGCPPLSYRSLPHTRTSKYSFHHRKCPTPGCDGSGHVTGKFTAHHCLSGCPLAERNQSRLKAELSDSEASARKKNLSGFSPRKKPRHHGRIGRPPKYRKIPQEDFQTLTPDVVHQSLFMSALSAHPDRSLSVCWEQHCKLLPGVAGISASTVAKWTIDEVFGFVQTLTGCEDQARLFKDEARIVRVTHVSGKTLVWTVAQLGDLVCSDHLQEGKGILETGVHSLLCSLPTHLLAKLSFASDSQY
#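 Read-out is AlphaScreen signal from streptavidin donor and nickel chelate acceptor beads (10 ug/mL final each) bridging L3MBTL1 (50 nM) and biotinylated K9-monomethylated H3(1-15) peptide (75 nM), after 30 min compound exposure at room temperature.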
# BLM inh-1: Bloom syndrome helicase (human) inhibition. P54132. recombinant BLM DNA unwinding, fluorescence dequenching. Potency, µM (series often up to 56.1 µM), inactives show top-dose activity change, negative = inhibition, hits mostly inhibitors. 350,000 compounds, 0.2% hits. AID 2528;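 also: plate controls were vehicle for no effect and no enzyme for full effect; nearly all actives have a fitted effect of over 35% in size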
# RECQ1 inh-1: blocks DNA unwinding by human RECQ1; P46063; RECQ1 DNA unwinding, red fluorescence kinetic read; Potency, µM (doses to about 57.3 µM), for the others: at the highest dose activity, negative = inhibition, hits mostly inhibitors; 240,000 compounds, 0.54% hits; AID 2549;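 also: plate controls were vehicle for no effect and no enzyme for full effect; nearly all actives have a fitted effect of over 30% in size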
#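 50 nM RECQ1T1 preincubated 15 min with compound in Tris pH 8.0 buffer with MgCl2, DTT, Tween-20 and 2.5 ug/ml poly(dI-dC); started with 200 nM TAMRA/BHQ-2 forked duplex and 2 mM ATP. Unwinding read as fluorescence (525/598 nm), two reads 2 h apart.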
# FEN1 inh-1: human FEN1 inhibition. P39748. 390,000 compounds, 0.35% hits. Recombinant FEN1 flap cleavage, fluorescence, 15 min. Potency, µM (highest dose often 114 µM), for inactives: at the top dose activity change, negative = inhibition, usual class: inhibitors; also: % is scaled to controls: 0 for no effect and ±100 for the full control effect; nearly all actives have a fitted effect of over 65% in size
#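 Nuclease activity of 10 nM FEN1 was measured after 15 min of room-temperature exposure to titrated compounds, by adding 50 nM flap substrate and reading plates at 0 and 15 min.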
# APE1 dye cs: displaces fluorescent dye from DNA, flagging APE1 artifacts; shares compounds with APE1 inh-1; DNA fluorescent dye displacement counterscreen, fluorescence; 480 compounds, 7% hits; AID 2564; Potency, µM (series often up to 28.5 µM), inactives show at the top dose activity change, negative = inhibition, usual class: inhibitors;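 also: loss of thiazole orange fluorescence as the dye is displaced from duplex DNA; 0% = ThO with dsDNA and no compound and -100% = ThO without dsDNA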
# EndoIV counter: blocks E. coli endonuclease IV DNA cleavage. shares compounds with APE1 inh-1. E. coli Endo IV, fluorogenic AP-site DNA cleavage. Potency, µM (titrated, usually from 27.1 µM), without a hit: at the highest dose activity change, negative = inhibition, actives largely listed as inhibitors. 560 compounds, 4% hits;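 also: plate controls were uninhibited enzyme wells for no effect and no enzyme buffer wells for full effect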
# APE1 inh-2: APE1 (human) endonuclease inhibition, confirmation; AID 2572; purified APE1, fluorogenic abasic-site DNA cleavage; 750 compounds, 44% hits; shares compounds with APE1 inh-1; Potency, µM (doses to about 57.1 µM), for the others: top-dose activity change, negative = inhibition, hits mostly inhibitors; also: % is scaled to controls: 0 for no effect and ±100 for the full control effect; nearly all actives have a fitted effect of over 30% in size
# APE1 FP inh: APE1 (human) DNA binding inhibition, fluorescence polarization; shares compounds with APE1 inh-1; APE1 binding to TAMRA-labelled double-stranded DNA, fluorescence polarization displacement; Potency, µM (highest dose often 28.5 µM), for inactives: top-dose activity, negative = inhibition, usual class: inhibitors; 480 compounds, 7% hits; also: % is scaled to controls: 0 for no effect and ±100 for the full control effect
# BLM inh-2: confirmation of inhibitors of human Bloom syndrome helicase BLM; shares compounds with BLM inh-1; BLM DNA unwinding, fluorescence quenching, biochemical; Potency, µM, for the others: max response, negative = inhibition, most hits filed as inhibitors; 220 compounds, 40% hits;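 also: strand separation dequenches TAMRA so unwinding raises red fluorescence; series mostly up to about 69 µM; % is scaled to controls: 0 for no effect and ±100 for the full control effect; nearly all actives have a fitted effect of over 45% in size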
# RECQ1 conf: confirmation of human RECQ1 helicase inhibitors; shares compounds with RECQ1 inh-1; RECQ1 helicase DNA unwinding, fluorescence; Potency, µM (top dose mostly 229 µM), without a hit: top-dose activity change, negative = inhibition, hits mostly inhibitors; 610 compounds, 28% hits; AID 2708; also: % is scaled to controls: 0 for no effect and ±100 for the full control effect; nearly all actives have a fitted effect of over 45% in size
# RECQ1 ADP FP: displaces ADP in a fluorescence polarization counter-screen for RECQ1 hits | ADP fluorescence polarization displacement counterscreen | Potency, µM (top dose mostly 228 µM), for inactives: at the highest dose activity change, negative = inhibition, hits mostly inhibitors | shares compounds with RECQ1 inh-1 | 530 compounds, 27% hits; also: % is scaled to controls: 0 for no effect and ±100 for the full control effect; nearly all actives have a fitted effect of over 45% in size
# RECQ1 inh-2: RECQ1 helicase inhibition confirmed, round 2; Potency, µM (highest dose often 119 µM), for the others: top-dose activity, negative = inhibition, actives largely listed as inhibitors; 1,100 compounds, 15% hits; recombinant RECQ1 DNA unwinding, red fluorescence; shares compounds with RECQ1 inh-1; also: % is scaled to controls: 0 for no effect and ±100 for the full control effect; nearly all actives have a fitted effect of over 50% in size
# FEN1 inh-2: FEN1 inhibition, cherry-pick retest | FEN1 flap cleavage, TAMRA/BHQ2 fluorogenic DNA substrate | 880 compounds, 79% hits | AID 720498 | shares compounds with FEN1 inh-1 | Potency, µM, most hits filed as inhibitors; also: nearly all actives have a fitted effect of over 60% in size
# * marks the source's active call; other numbers are inactive results; i = inactive; ? = inconclusive; / = not tested or not shown; ! = not active in a repeat; [ ] = remark or other dose. This is a sample that favours compounds with a hit; in the whole collection about 1% have one here. Calls follow the shape of the dose curve; as a rule, active = well fitted curve in the direction sought with a large enough effect; inconclusive = small, poorly fitted or top-dose-only effect, or another doubt; inactive = no such curve, though single readings can be large; an effect the other way counts as inactive or inconclusive. Potency is read from the fitted curve at half-maximal effect.
SMILES,WRN inhibitor,APE1 inh-1,L3MBTL1 block,BLM inh-1,RECQ1 inh-1,FEN1 inh-1,EndoIV counter,APE1 inh-2,others
CCN1C[C@]2(COC)[C@H](O)C[C@H](OC)[C@@]34[C@@H]5C[C@@]6(O)[C@H](OC(=O)c7ccccc7)[C@@H]5[C@@](OC(C)=O)([C@@H]([C@H](OC)[C@H]23)[C@@H]14)[C@@H](O)[C@@H]6OC,/,2.9%,/,/,/,/,/,/,
N#CCc1ccccc1,/,12.9%,/,/,-13.3%,/,/,/,
Cc1ccc(N2C(=O)NC(=O)/C(=C/c3cnn(-c4ccc(C)cc4)c3)C2=O)cc1,-19.2%,0.8%,0.5%,1.2%,-5.3%,3.2%,/,/,
CC(C)CC(=O)Nc1ccc(C(=O)Cn2c(=O)oc3ccccc32)cc1,4.5%,?,?,-12.5%,-4.3%,-9.5%,-4.0%,?,APE1 dye cs=-8.3%;APE1 FP inh=3.7%
O=C(O)CBr,/,-2.0%,/,/,-11.7%,/,/,/,
CCCCCCCCCCCC[N+](C)(C)CCOc1ccccc1,/,20.3%,/,-14.9%,-2.8%,/,/,/,
Cc1cc(/C=C2\C(=O)NC(=O)N(c3ccc(F)cc3)C2=O)c(C)n1-c1cccc(C(=O)O)c1,-11.2%[11.6 µM],4.9%,?,-2.6%,2.6%,-5.7%,/,/,
Cc1c2ccncc2c(C)c2c1[nH]c1ccccc12,-13.2%,?,7.5%,124.1%,4.47µM*!,11.9µM*,1µM*,?,RECQ1 conf=?
CNC(C)Cc1ccc(OC)cc1 (stereo not given),/,-3.7%,/,-9.6%,-12.5%,/,/,/,
Oc1cccc(Cl)c1,/,0.9%,/,/,-10.2%,/,/,/,
CC(N)[C@H](O)c1ccc(O)c(O)c1 (stereo not given in full),/,1µM*,/,/,6.31µM*,14.1µM*,43.4%[57.1 µM],-5.7%,APE1 dye cs=-10.5%[57.1 µM];APE1 FP inh=-2.9%[57.1 µM];RECQ1 conf=30.6%;RECQ1 ADP FP=12.6µM*
CC(C)NC(C)Cc1ccc(I)cc1 (stereo not given),9.0%,8.0%,2.7%,-4.4%,0.6%,8.0%[57.1 µM],-4.8%[57.1 µM],-19.3%,
C[C@H](N)[C@H](O)c1ccc(O)c(O)c1,/,0.794µM*,/,-18.0%[21.4 µM],1.78µM*,/,26.9%,6.0%[24.4 µM],APE1 dye cs=3.2%;APE1 FP inh=-16.0%;RECQ1 conf=28.5%[69.1 µM];RECQ1 ADP FP=11.2µM*
O=C(O)Cn1cc(/C=C2\C(=O)NC(=O)N(Cc3ccco3)C2=O)c2ccccc21,39.8µM*,7.94µM*,5.01µM*,76.9%,14.1µM*,79.4µM*,22.2%,11.2µM*,APE1 dye cs=?;APE1 FP inh=-3.4%;FEN1 inh-2=67.5*
CC(=O)[O-].CC(=O)[O-].CC(=O)[O-].[Cr+3],/,0.3%,/,/,3.9%,/,/,/,
Cn1cccc1/C=C1/C(=O)NC(=O)N(Cc2ccccc2)C1=O,?,-6.6%,-12.2%,-1.1%,-28.0%,-9.3%,/,/,
O=C(OC1Cc2c(O)cc(O)cc2OC1c1cc(O)c(O)c(O)c1)c1cc(O)c(O)c(O)c1 (stereo not given),/,0.282µM*,/,?,1.58µM*,/,8.8%[57.1 µM],0.0891µM*,
C[C@@H](N)[C@@H](O)c1ccc(O)c(O)c1,/,/,/,0.9%,2.51µM*,/,52.7%[57.1 µM],2.2%,APE1 dye cs=5.4%[57.1 µM];APE1 FP inh=-2.3%[57.1 µM];RECQ1 conf=25.6%;RECQ1 ADP FP=?
NCC(O)c1cc(O)c(O)cc1F (stereo not given),4.1%,1.12µM*!,?,/,?,-31.6%,-2.0%[57.1 µM],-20.0%,
CCc1nnc(NC(=O)CSc2ccc(-c3ccco3)nn2)s1,-1.2%,?,/,14.1µM*,?,1.8%,/,?,BLM inh-2=?;RECQ1 inh-2=-13.9%
CSCC[C@H](NC(=O)[C@H](CC(C)C)NC(=O)[C@@H](Cc1cnc[nH]1)NC(=O)[C@H](Cc1ccccc1)NC(=O)[C@@H](Cc1ccccc1)NC(=O)[C@@H](N)Cc1ccc(O)cc1)C(N)=O,/,0.5%,/,0.5%,-3.6%,/,/,/,
CC(=O)Nc1ccc(N=Cc2c(O)n(Cc3ccco3)c(=O)[nH]c2=O)cc1,?,?,-15.0%,?,?,-32.9%,/,-25.6%,RECQ1 inh-2=?
